Screens deposited in PubChem BioAssay by National Center for Advancing Translational Sciences (NCATS).
FEN1 inhibitor = qHTS Assay for the Inhibitors of Human Flap endonuclease 1 (FEN1); P39748; Recombinant FEN1 flap cleavage, fluorescence, 15 min; Potency, µM (series often up to 114 µM), usual class: inhibitors; 0.35% of 390,000 active; note: nearly all actives have a fitted effect of over 65% in size
Target sequence (P39748 whole entry, looked up): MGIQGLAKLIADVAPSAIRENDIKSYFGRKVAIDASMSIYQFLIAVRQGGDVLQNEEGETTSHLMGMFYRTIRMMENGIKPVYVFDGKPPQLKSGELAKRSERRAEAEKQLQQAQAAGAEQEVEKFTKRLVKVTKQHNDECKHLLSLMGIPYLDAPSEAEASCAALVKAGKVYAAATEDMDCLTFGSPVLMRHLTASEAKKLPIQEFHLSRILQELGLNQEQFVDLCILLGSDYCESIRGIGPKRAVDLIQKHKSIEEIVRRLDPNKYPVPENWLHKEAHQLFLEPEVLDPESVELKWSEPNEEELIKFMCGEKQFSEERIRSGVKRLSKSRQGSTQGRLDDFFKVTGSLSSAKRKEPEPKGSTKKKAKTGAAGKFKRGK
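Reaction started by adding substrate (50 nM final) to 10 nM enzyme after 15 min room-temperature compound preincubation. Reads at 0 and 15 min, with data normalized and fitted to a four-parameter Hill equation.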
Pol beta inh = qHTS Assay for Inhibitors of DNA Polymerase Beta; P06746; Pol beta primer extension/strand displacement, fluorescence kinetic; Potency, µM (titrated, usually from 114 µM), hits mostly inhibitors; 1.3% of 340,000 active; AID 485314, 2010
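Curves were derived by four-parameter Hill fits of normalized qHTS data. The kinetic fluorescent primer-extension read was taken at 0 and 10 min after 50 nM substrate, following a 15 min room-temperature preincubation of 10 nM enzyme with compounds.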
POLH inh = qHTS for Inhibitors of Polymerase Eta | Potency, µM (titrated, usually from 114 µM), most hits filed as inhibitors | DNA polymerase eta (Homo sapiens), Q9Y253 | 1.2% of 390,000 active | recombinant Pol eta, fluorescent DNA replication assay
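Pol eta at 10 nM preincubated with compounds 15 min at room temperature; reaction started with fluorescent substrate (50 nM final) and read kinetically at 0 and 10 min.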
POLK inh = qHTS for Inhibitors of Polymerase Kappa; DNA polymerase kappa (Homo sapiens), Q9UBT6; purified Pol kappa, fluorescent DNA synthesis assay, 10 min; Potency, µM (doses to about 107 µM), usual class: inhibitors; 0.53% of 400,000 active; AID 588579, 2011
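Readout: fluorescence, taken kinetically at 0 and 10 min. Conditions: 10 nM Pol kappa, 15 min RT compound preincubation, 50 nM substrate final. Controls: enzyme-free buffer wells.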
POLI inh = qHTS for Inhibitors of Polymerase Iota; DNA polymerase iota (Homo sapiens), Q9UNA4; Pol iota fluorescent replication assay, 10 min; Potency, µM (doses to about 115 µM), hits mostly inhibitors; 1% of 390,000 active
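Fluorescent replication assay read twice, at 0 min and 10 min after adding 50 nM (final) substrate. Enzyme (10 nM) and compounds were first incubated 15 min at room temperature; enzyme-free buffer wells were negative controls.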
Tb PGK inh = qHTS Assay to Find Inhibitors of Phosphoglycerate Kinase. PGK/GAPDH coupled, Kinase-Glo luminescence, 60 min. Potency, µM (series often up to 57.5 µM), hits mostly inhibitors. 0.043% of 380,000 active; note: nearly all actives have a fitted effect of over 60% in size
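Luminescent ATP detection (Kinase-Glo Plus) follows a 60-minute room-temperature incubation, with wells lacking PGK as controls. Buffer: 100 mM TEA (pH 7.6), 5 mM MgCl2, 0.01% Tween-20. Coupling enzyme GAPDH (100 nM final) supplies unstable 1,3-BPG in-well.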
Of the large screens only hits and unclear results are named; the others gave an inactive call; ! = not active in a repeat. This is a sample that favours compounds with a hit; in the whole collection about 2.4% have one here. Calls come from the whole dose curve; as a rule, active = well fitted curve in the direction sought with a large enough effect; inconclusive = small, poorly fitted or top-dose-only effect, or another doubt; inactive = no such curve, though single readings can be large; an effect the other way counts as inactive or inconclusive.

Cc1coc2c1C(=O)C(=O)c1c-2ccc2c(C)cccc12	FEN1 inhibitor inconclusive, Pol beta inh 20µM, POLH inh 28µM, POLK inh 79µM, POLI inh inconclusive
CCc1cccc(NC(=O)Cn2cc(C(=O)c3ccncc3)c(=O)c3cc(C)c(C)cc32)c1	none (no result: POLH inh, Tb PGK inh)
Cc1ccc(-c2onc(C)c2C)cc1S(=O)(=O)NCc1ccco1	none
Cc1ccc2[nH]c(=O)c(CN(CCCO)Cc3nnnn3Cc3ccco3)cc2c1	POLK inh inconclusive, POLI inh 79µM (no result: Pol beta inh, POLH inh, Tb PGK inh)
Cc1ccccc1-n1c(C)nnc1SC(C)C(=O)NCc1ccco1 (configuration not stated)	none (no result: Pol beta inh, POLH inh, Tb PGK inh)
Cc1ccc(-c2nc3ncccc3o2)cc1NC(=O)c1ccccc1	POLH inh 56µM
CC1=C(C(=O)OC(C)C)C(c2ccco2)NC(=O)N1 (configuration not stated)	Pol beta inh 50µM, POLH inh inconclusive, POLI inh inconclusive
COc1cccc2c1C(=O)c1c(O)c3c(c(O)c1C2=O)C[C@](O)(C(=O)CO)C[C@@H]3O[C@H]1C[C@H](N)[C@@H](O)[C@H](C)O1	none (no result: FEN1 inhibitor, Pol beta inh, POLH inh, POLI inh, Tb PGK inh)
O=C1NN(c2ccccc2)C(=O)/C1=C\c1ccc2c(c1)OCO2	none
O=C1CC(c2ccc3c(c2)OCO3)c2ccc(O)cc2O1 (configuration not stated)	none (no result: FEN1 inhibitor, Pol beta inh, POLH inh, POLI inh, Tb PGK inh)
N#Cc1nc(-c2ccc(OCc3ccc(Cl)cc3)cc2)oc1N1CCCC1	none (no result: Pol beta inh, POLH inh, Tb PGK inh)
NS(=O)(=O)c1ccc(CNC(=O)/C=C/c2ccco2)cc1	Pol beta inh 22µM, POLH inh 18µM, POLK inh inconclusive, POLI inh inconclusive, Tb PGK inh inconclusive
Cc1ccc(C)c(N2C(=N)S/C(=C\c3ccc(-c4ccccc4C(=O)O)o3)C2=O)c1	Pol beta inh inconclusive, POLH inh 22µM, POLK inh inconclusive, POLI inh 14µM
Fc1cccc(CSc2nc3ncccc3[nH]2)c1	none
Cc1c(OCC(=O)N[C@H](C(=O)O)c2ccccc2)ccc2c3c(c(=O)oc12)CCCC3	Pol beta inh inconclusive, POLH inh 56µM, POLK inh inconclusive, POLI inh inconclusive
O=c1[nH][nH]c2c(N=Cc3ccccc3O)ccc(F)c12	FEN1 inhibitor 18µM, Pol beta inh 7.1µM, POLH inh 3.2µM, POLK inh 4µM, POLI inh 0.89µM, Tb PGK inh 16µM
Clc1ccccc1Cn1cccc1C1=NC(Cc2ccccc2)CO1 (configuration not stated)	none
Cc1ccc(NC(=O)C2Cc3ccccc3CN2C(=O)c2ccco2)cc1S(=O)(=O)N(C)C (configuration not stated)	Pol beta inh inconclusive, POLI inh inconclusive
COc1ccc(NC(=O)c2c(NCc3ccc(N(C)C)cc3)sc3c2CCC3)cc1	none
COCCNc1cc(-c2ccccc2C)ncn1	POLK inh 32µM (no result: FEN1 inhibitor, Pol beta inh, POLH inh, POLI inh, Tb PGK inh)
NC(=O)CSc1nc2scc(-c3ccco3)c2c(=O)n1-c1ccccc1	FEN1 inhibitor inconclusive, Pol beta inh inconclusive, POLH inh 79µM, POLK inh 45µM, POLI inh 11µM
CN(C)Cc1ccccc1-c1nc(NC2CCNCC2)c2ccccc2n1	POLK inh 14µM (no result: FEN1 inhibitor, Pol beta inh, POLH inh, POLI inh, Tb PGK inh)
O=C(Nc1ccc(F)c(F)c1)c1cc(S(=O)(=O)NCc2ccc3c(c2)OCO3)ccc1F	none
Oc1ccc2ccccc2c1SSc1c(O)ccc2ccccc12	none (no result: FEN1 inhibitor, Pol beta inh, POLH inh, POLI inh, Tb PGK inh)
CC(C)CCCC(C)C1CC(=O)C2=C3CCC4CC(O)CCC4(C)C3CCC21C (configuration not stated)	none (no result: FEN1 inhibitor, Pol beta inh, POLH inh, POLI inh, Tb PGK inh)
COc1ccc(SCC(CC(C)C)N2CCN(CCc3ccccc3)CCC2=O)cc1 (configuration not stated)	none (no result: Pol beta inh, POLH inh, Tb PGK inh)
NNc1ccccc1C(F)(F)F	Pol beta inh 20µM
CC(Oc1ccc2c(c1)oc(=O)c1ccccc12)C(=O)NC(Cc1c[nH]c2ccc(O)cc12)C(=O)O (configuration not stated)	Pol beta inh inconclusive, POLH inh inconclusive
Cc1ccc(-c2csc(NC(=O)C3CC(=O)N(c4ccc5c(c4)OCCO5)C3)n2)o1 (configuration not stated)	none (no result: Pol beta inh, POLH inh, Tb PGK inh)
CCn1c(SCC(=O)NCc2ccco2)nnc1-c1cccc(N(C)C)c1	none (no result: Pol beta inh, POLH inh, Tb PGK inh)
CC(=O)Nc1c(S(=O)(=O)c2ccccc2)c2nc3ccccc3nc2n1Cc1ccccc1	none
CCOc1cc(-c2nc(-c3ccc(-c4ccc(C)cc4)nc3OC)no2)cc(OCC)c1OCC	Pol beta inh inconclusive
CCCC(=O)Oc1c(Sc2ccc(Cl)cc2)c(C)nn1-c1ccccc1	POLI inh 25.1µM
CCCN1CNc2c(c(=O)[nH]c(=S)n2CCc2cc(C)ccc2C)C1	none (no result: Pol beta inh, POLH inh, Tb PGK inh)
CCc1c(C)c2ccc(OC(C)C(=O)NC(Cc3c[nH]c4ccc(O)cc34)C(=O)O)c(C)c2oc1=O (configuration not stated)	POLH inh 50µM, POLI inh inconclusive
CC(=O)Nc1cc(N=Cc2ccc(O)cc2O)c(Cl)cc1Cl	POLH inh 45µM, POLI inh inconclusive
COc1ccc(-n2c(SCC(=O)C(C)(C)C)nc3c(sc(=S)n3-c3ccccc3)c2=O)c(OC)c1	POLI inh 11.2µM
CCOC(=O)Cc1nnc(NC(=O)c2ncn[nH]2)s1	POLI inh 7.1µM
O=c1c2c3c(sc2nc2n1CCCCC2)CCC3	Pol beta inh 32µM
CCOc1ccc(NC(=O)CN(C)S(=O)(=O)c2ccc(-c3ccc(=O)[nH]n3)s2)cc1	FEN1 inhibitor inconclusive, Pol beta inh 32µM, POLH inh 40µM, POLK inh 89µM, POLI inh inconclusive, Tb PGK inh inconclusive
Cc1ccc(NC(=O)CC2Nc3cccc4cccc(c34)NC2=O)cc1 (configuration not stated)	FEN1 inhibitor inconclusive, POLK inh inconclusive, POLI inh 5µM
O=C(CSc1nnc(SCc2cccc3ccccc23)s1)N=Nc1c(O)[nH]c2ccccc12	Pol beta inh 12.6µM (no result: FEN1 inhibitor, POLH inh, POLK inh, POLI inh, Tb PGK inh)
Fc1cccc(Nc2nc(-c3ccncc3)nc3ccccc23)c1	Pol beta inh 12.6µM, POLH inh 14.1µM, POLI inh inconclusive
Clc1nc(Cl)nc(-c2cn(-c3ccccc3)c3ccccc23)n1	Pol beta inh 20µM
Cc1cc[n+](C2CCCCC2)c2ccccc12	none (no result: Pol beta inh, POLH inh, Tb PGK inh)
COc1ccc(C(=O)c2ccccc2)c(O)c1O	POLK inh 10µM (no result: FEN1 inhibitor, Pol beta inh, POLH inh, POLI inh, Tb PGK inh)
Cc1ccc(/C=C/C(=O)O)cc1S(=O)(=O)Nc1ccccc1C(=O)O	Pol beta inh inconclusive, POLH inh 45µM
O=C1C(F)=CC(COC(c2ccccc2)(c2ccccc2)c2ccccc2)OC1n1cc(F)c(=O)[nH]c1=O (configuration not stated)	POLH inh 50µM, POLI inh inconclusive (no result: Pol beta inh)
O=C(c1cnccn1)N1CCC2(CC1)CCN(c1ncccn1)CC2	none (no result: FEN1 inhibitor, Pol beta inh, POLH inh, POLI inh, Tb PGK inh)
